# Experimental data taken from the supplement of paper PMC11732987, “Enantioselective OTUD7B fragment discovery through chemoproteomics screening and high-throughput optimisation” (Communications Chemistry, 2025).
# A number with no mark means an inactive call.
# How the values were obtained:
# Assay in all cases: log2 ratio of Biotin-Ahx-Ub-VS probe labelling (fragment/DMSO); higher = less target engagement (more negative = stronger competition), active = hit call of the paper (q ≤ 0.05, log2 ratio ≤ -1)
# Settings in all cases: compound concentration: 200 uM; treatment time: 3 h
# USP42 = target: T1, USP42 (UniProt Q9H9J4)
# T1 sequence (whole entry): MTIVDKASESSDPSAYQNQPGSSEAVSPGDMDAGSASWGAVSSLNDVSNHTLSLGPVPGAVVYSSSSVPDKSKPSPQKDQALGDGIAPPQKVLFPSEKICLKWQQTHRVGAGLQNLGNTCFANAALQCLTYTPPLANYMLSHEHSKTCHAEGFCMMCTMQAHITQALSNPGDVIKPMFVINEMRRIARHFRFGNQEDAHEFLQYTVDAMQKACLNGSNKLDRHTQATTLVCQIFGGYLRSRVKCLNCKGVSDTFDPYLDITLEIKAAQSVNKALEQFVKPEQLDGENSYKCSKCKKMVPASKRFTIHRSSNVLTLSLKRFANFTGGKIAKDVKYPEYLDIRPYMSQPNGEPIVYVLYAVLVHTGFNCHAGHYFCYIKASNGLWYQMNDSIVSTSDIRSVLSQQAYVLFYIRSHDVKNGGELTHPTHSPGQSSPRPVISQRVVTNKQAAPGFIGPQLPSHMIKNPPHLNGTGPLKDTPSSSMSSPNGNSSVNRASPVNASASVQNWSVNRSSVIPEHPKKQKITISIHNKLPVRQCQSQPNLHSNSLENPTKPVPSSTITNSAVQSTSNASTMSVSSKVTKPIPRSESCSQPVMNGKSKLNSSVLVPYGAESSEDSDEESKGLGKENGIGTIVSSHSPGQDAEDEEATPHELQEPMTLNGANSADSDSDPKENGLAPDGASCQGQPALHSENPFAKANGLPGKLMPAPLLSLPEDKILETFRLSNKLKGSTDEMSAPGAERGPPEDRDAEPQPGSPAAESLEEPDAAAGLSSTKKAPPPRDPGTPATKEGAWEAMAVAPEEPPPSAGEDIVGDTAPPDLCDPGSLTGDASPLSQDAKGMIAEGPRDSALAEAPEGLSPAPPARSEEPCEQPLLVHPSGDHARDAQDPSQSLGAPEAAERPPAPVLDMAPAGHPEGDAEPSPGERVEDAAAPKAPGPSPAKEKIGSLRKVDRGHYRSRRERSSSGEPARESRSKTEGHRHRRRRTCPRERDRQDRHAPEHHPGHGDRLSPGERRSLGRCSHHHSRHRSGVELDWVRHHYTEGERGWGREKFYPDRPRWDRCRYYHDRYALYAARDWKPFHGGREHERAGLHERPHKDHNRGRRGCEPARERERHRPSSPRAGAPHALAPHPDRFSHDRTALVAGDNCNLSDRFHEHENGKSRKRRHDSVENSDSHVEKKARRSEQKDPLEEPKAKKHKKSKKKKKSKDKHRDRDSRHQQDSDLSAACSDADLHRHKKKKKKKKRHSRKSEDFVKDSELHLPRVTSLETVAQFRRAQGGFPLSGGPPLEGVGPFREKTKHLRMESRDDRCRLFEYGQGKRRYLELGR
# How it was run: (§1)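 Labelled DUBs from HEK293T lysate were NeutrAvidin-enriched, digested with LysC and trypsin, and run by diaPASEF LC-MS/MS. Before that, each 495 µg sample in Tris/CHAPS/IGEPAL buffer with protease inhibitors was treated in triplicate with fragment at 200 µM or vehicle for 3 h, then with Biotin-Ahx-Ub-VS at 0.5 µM final for 1 h. Values are average log2 ratios of fragment over vehicle by unpaired t-test, based on global-median-normalised Spectronaut label-free quantities from proteins with ≥2 unique peptides.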
# USP46 = USP46 (UniProt P62068)
# How it was run: as §1
# USP47 = target: T2, USP47 (UniProt Q96K76)
# T2 sequence (whole entry): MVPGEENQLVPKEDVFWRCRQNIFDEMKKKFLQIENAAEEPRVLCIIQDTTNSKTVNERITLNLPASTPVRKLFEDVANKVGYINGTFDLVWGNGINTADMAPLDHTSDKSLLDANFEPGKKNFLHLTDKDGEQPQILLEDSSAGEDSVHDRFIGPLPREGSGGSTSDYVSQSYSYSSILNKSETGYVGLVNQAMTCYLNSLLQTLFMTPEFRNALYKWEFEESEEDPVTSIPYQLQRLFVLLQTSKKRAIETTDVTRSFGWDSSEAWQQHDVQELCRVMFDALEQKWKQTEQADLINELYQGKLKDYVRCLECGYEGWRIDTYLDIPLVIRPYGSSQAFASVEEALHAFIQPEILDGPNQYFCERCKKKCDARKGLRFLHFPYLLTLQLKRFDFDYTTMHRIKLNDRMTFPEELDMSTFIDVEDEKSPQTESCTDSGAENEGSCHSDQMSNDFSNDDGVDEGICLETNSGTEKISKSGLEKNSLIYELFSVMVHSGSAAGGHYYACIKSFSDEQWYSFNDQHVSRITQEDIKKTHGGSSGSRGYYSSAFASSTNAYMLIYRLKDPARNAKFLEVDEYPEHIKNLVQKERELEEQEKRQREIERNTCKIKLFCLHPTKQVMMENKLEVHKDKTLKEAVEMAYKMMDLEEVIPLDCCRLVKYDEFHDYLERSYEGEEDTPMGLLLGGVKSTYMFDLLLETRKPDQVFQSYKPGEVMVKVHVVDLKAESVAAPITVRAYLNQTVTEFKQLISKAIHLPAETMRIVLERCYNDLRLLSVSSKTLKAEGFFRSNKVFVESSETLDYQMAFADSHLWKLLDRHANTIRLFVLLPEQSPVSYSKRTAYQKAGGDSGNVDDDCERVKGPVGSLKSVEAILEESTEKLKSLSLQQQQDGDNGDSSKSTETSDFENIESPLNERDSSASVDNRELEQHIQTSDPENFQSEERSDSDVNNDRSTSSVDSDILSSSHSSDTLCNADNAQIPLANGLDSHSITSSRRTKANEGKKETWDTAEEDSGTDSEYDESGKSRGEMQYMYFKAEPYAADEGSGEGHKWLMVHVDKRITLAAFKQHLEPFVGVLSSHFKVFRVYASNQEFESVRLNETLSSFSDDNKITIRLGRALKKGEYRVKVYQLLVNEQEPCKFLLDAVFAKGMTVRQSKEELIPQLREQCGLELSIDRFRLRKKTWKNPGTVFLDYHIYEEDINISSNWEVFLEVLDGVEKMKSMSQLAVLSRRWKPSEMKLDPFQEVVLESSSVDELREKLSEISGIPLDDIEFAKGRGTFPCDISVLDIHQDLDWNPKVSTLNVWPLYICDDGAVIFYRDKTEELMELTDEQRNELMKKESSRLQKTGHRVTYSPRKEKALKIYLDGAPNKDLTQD
# How it was run: as §1
# USP48 = target: T3, USP48 (UniProt Q86UV5)
# T3 sequence (whole entry): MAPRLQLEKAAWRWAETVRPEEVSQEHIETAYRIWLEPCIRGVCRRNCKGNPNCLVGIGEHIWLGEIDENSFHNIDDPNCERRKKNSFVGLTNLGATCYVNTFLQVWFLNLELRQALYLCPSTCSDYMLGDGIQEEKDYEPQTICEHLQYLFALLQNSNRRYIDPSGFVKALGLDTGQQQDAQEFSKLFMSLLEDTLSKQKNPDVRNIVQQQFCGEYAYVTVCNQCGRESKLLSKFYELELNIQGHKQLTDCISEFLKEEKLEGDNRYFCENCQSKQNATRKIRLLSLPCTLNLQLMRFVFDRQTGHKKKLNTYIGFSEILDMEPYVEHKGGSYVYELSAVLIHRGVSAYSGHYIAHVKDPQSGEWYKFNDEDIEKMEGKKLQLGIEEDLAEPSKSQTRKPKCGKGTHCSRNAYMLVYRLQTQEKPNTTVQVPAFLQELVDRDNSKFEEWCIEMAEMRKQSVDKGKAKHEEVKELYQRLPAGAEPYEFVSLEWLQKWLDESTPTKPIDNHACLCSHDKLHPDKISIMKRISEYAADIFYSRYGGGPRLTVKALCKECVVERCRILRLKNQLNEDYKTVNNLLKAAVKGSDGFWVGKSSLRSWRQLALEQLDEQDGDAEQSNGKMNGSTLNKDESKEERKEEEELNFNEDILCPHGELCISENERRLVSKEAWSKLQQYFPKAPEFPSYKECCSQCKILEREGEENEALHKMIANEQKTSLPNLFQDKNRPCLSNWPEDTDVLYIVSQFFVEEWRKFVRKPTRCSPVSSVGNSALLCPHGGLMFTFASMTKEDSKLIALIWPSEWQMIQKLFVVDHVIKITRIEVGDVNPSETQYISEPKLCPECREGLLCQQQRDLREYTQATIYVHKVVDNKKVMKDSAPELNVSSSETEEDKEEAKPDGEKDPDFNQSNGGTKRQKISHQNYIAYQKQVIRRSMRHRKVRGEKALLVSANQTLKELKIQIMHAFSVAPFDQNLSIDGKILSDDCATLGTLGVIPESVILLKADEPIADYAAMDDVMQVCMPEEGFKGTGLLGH
# How it was run: as §1
# USP5 = target: T4, USP5 (UniProt P45974)
# T4 sequence (whole entry): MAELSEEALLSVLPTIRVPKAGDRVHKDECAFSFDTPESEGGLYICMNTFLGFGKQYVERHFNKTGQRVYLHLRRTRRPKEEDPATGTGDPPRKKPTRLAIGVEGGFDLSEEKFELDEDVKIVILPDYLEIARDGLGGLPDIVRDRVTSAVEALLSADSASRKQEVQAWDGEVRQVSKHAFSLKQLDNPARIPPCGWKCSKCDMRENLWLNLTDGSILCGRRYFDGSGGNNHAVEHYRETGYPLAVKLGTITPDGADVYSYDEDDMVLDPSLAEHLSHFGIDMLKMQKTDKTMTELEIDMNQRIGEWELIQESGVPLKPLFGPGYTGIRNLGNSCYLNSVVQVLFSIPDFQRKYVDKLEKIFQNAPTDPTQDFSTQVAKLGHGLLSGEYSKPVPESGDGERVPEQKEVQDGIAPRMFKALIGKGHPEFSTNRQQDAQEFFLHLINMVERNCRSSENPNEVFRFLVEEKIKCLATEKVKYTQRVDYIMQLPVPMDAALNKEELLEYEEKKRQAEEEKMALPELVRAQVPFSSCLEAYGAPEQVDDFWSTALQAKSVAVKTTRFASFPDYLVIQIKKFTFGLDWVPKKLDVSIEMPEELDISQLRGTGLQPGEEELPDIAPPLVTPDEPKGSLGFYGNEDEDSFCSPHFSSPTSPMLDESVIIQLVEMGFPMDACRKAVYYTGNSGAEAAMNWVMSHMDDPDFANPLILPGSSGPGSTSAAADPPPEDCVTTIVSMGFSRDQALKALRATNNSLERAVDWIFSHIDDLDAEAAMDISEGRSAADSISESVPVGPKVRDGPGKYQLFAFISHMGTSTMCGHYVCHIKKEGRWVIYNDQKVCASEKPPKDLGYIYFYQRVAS
# How it was run: as §1
# USP54 = USP54 (UniProt Q70EL1)
# How it was run: as §1
# USP7 = USP7 (UniProt Q93009)
# How it was run: as §1
# USP8 = target: T5, USP8 (UniProt P40818)
# T5 sequence (whole entry): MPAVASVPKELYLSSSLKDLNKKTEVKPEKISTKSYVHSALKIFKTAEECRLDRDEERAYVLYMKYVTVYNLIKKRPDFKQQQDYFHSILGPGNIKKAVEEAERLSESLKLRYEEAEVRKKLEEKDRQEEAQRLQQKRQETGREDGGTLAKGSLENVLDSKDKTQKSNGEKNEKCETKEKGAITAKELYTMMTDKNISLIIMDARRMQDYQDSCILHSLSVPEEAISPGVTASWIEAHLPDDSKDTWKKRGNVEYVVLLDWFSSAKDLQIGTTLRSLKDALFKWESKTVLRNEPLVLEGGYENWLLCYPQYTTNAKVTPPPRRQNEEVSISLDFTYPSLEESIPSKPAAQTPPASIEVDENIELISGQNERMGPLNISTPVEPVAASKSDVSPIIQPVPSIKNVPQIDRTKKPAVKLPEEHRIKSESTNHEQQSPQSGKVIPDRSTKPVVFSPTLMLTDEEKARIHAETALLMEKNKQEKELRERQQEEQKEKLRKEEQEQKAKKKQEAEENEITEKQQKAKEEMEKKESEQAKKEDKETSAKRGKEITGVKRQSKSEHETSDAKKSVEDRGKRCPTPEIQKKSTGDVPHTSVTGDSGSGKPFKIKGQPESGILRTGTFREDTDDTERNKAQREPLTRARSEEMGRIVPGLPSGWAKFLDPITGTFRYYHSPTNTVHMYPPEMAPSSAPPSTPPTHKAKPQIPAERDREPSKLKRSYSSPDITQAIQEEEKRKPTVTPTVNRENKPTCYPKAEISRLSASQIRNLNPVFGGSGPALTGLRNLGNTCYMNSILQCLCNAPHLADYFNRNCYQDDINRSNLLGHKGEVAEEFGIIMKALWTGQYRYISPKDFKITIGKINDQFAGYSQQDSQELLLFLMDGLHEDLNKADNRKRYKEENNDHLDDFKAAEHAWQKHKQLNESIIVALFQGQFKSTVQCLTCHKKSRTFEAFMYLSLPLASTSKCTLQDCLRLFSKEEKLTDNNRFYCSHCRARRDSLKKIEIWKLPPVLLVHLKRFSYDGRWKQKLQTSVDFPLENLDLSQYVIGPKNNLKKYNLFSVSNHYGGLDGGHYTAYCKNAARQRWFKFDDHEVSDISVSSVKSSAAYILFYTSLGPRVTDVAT
# How it was run: as §1
# USP9X = USP9X (UniProt Q93008)
# How it was run: as §1
# UniProt O00487 = target: UniProt O00487
# How it was run: as §1
# Chain of USP9X (Q93008 whole entry): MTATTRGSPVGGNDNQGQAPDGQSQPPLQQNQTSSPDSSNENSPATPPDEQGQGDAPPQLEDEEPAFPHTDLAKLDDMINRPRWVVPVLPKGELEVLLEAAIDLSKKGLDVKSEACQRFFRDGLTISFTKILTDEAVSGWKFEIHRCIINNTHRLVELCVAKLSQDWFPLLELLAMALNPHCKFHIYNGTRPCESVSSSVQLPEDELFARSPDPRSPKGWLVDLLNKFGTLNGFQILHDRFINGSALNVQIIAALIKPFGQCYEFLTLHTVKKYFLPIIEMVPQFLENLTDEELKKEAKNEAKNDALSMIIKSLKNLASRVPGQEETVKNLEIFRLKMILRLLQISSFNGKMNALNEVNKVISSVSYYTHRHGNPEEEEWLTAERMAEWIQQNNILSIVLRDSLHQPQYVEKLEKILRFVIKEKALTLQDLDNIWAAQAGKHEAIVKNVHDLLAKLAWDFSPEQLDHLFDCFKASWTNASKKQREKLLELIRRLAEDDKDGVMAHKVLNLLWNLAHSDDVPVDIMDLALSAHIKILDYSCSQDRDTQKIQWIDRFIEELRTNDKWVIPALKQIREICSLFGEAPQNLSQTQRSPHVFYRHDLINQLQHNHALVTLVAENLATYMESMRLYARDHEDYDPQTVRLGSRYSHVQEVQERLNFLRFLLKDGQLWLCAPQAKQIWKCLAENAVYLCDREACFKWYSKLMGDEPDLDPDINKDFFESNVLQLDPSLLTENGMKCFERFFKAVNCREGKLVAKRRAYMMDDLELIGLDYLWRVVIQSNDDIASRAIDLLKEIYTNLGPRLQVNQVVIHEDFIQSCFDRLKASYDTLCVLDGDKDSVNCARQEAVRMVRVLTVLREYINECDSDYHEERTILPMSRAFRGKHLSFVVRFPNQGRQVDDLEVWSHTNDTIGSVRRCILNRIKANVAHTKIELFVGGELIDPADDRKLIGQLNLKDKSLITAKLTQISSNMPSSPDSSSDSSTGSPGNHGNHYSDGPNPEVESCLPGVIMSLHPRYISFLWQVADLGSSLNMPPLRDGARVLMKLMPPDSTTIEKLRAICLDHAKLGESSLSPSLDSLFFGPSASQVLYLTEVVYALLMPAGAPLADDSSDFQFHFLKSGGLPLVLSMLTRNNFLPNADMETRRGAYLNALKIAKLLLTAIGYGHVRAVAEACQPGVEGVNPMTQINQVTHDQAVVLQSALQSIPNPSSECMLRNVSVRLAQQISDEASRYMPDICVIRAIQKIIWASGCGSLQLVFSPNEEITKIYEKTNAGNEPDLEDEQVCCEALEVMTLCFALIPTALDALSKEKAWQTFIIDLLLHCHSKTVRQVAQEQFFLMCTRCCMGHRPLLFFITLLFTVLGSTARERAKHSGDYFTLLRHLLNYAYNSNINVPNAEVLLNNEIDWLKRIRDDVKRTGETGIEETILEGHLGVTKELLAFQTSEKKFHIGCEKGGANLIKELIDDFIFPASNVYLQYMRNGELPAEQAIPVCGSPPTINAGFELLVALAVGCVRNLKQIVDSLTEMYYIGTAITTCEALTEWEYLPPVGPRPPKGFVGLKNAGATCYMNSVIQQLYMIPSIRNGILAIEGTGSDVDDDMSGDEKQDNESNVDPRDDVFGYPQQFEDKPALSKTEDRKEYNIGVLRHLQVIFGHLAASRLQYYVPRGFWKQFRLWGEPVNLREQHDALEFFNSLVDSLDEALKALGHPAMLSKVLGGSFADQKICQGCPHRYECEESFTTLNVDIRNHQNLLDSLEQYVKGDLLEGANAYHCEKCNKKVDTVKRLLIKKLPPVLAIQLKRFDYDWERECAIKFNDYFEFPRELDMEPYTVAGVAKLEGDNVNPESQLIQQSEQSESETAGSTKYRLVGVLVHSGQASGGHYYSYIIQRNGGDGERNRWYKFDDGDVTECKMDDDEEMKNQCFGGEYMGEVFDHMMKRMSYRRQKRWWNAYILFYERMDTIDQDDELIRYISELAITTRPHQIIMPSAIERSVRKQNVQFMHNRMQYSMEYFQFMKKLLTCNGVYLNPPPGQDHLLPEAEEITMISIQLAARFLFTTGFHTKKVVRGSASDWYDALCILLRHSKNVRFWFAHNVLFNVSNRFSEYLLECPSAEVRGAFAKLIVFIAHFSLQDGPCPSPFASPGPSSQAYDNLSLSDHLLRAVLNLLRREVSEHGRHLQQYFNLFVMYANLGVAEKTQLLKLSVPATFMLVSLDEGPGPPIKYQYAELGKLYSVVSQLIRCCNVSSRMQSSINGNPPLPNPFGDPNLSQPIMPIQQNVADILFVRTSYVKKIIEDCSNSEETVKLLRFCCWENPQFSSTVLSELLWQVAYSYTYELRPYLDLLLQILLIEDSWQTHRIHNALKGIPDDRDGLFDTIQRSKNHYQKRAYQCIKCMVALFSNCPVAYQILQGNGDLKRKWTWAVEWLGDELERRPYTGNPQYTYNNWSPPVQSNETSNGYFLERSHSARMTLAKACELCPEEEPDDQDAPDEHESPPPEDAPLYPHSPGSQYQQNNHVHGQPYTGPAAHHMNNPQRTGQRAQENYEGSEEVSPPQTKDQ
# Chain of USP54 (Q70EL1 whole entry): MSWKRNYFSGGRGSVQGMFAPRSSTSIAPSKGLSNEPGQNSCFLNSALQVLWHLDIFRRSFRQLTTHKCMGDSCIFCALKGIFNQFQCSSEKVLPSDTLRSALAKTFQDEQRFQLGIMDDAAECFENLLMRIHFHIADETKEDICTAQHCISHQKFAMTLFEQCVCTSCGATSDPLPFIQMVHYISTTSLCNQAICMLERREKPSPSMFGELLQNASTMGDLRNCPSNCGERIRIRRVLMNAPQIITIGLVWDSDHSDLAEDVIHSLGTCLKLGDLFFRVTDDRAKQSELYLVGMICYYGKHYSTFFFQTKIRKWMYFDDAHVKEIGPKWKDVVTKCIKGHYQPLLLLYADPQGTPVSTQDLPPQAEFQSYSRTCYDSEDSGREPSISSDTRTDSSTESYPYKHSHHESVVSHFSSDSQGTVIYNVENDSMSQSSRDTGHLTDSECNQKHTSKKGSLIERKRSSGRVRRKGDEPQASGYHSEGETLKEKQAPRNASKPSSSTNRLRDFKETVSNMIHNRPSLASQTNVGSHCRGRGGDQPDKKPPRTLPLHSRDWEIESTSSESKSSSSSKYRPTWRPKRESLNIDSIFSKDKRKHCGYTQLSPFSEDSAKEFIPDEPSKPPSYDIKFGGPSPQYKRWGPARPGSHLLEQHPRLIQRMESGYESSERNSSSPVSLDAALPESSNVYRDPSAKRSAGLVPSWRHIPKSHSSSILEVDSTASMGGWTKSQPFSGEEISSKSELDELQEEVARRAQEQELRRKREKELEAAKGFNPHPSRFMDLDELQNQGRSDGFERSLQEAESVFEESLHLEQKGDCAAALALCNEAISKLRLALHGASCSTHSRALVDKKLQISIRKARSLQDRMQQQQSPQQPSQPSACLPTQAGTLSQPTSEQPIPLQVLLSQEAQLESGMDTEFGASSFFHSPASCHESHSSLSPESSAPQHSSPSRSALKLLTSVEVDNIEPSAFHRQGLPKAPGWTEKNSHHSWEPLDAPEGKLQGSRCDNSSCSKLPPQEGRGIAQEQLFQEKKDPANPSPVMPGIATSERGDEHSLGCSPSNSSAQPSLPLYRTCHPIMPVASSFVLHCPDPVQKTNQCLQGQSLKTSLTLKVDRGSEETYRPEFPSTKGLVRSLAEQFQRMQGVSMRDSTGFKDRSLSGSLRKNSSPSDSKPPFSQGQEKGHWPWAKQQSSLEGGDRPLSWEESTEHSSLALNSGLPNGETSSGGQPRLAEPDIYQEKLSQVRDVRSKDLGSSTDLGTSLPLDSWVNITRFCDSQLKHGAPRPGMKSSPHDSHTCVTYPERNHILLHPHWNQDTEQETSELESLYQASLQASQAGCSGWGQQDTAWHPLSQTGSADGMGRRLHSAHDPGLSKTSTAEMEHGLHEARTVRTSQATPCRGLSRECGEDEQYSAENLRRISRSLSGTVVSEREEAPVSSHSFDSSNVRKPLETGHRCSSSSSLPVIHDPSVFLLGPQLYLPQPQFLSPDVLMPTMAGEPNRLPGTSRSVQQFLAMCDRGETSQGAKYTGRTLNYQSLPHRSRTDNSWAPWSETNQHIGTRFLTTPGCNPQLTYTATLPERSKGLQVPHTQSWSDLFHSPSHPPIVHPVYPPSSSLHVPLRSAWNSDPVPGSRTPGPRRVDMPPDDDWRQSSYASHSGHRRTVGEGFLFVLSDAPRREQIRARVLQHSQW
# Chain of USP46 (P62068 whole entry): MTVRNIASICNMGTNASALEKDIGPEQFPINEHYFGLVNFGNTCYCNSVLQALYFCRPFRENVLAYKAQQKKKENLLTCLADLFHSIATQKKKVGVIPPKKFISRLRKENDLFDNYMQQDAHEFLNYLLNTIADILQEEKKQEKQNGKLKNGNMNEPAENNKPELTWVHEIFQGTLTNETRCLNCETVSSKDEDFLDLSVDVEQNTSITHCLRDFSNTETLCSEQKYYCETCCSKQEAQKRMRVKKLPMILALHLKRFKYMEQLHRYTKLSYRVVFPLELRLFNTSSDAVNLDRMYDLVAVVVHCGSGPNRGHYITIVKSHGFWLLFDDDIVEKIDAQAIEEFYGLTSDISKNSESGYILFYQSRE
# Chain of UniProt O00487 (O00487 whole entry): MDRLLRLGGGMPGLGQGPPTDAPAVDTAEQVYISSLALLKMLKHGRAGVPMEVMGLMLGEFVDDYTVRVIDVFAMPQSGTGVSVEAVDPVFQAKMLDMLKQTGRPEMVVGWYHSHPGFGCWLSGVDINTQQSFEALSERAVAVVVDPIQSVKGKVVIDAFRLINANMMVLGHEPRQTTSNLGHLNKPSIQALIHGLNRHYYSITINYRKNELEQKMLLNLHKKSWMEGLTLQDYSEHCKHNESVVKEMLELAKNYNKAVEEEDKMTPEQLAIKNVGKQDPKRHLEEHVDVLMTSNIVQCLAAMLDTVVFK
smiles,measurement,setting,value
O=C(CCl)N1CCCN(C(=O)c2ccc(Cl)cc2)CC1,log2 ratio of Biotin-Ahx-Ub-VS probe labelling,USP42,-0.0422
same,log2 ratio of Biotin-Ahx-Ub-VS probe labelling,USP46,-0.129
same,log2 ratio of Biotin-Ahx-Ub-VS probe labelling,USP47,-0.76
same,log2 ratio of Biotin-Ahx-Ub-VS probe labelling,USP48,-1.16 (active)
same,log2 ratio of Biotin-Ahx-Ub-VS probe labelling,USP5,0.0155
same,log2 ratio of Biotin-Ahx-Ub-VS probe labelling,USP54,0.842
same,log2 ratio of Biotin-Ahx-Ub-VS probe labelling,USP7,-1.18 (active)
same,log2 ratio of Biotin-Ahx-Ub-VS probe labelling,USP8,-0.354
same,log2 ratio of Biotin-Ahx-Ub-VS probe labelling,USP9X,-0.318
same,log2 ratio of Biotin-Ahx-Ub-VS probe labelling,UniProt O00487,0.0259
